Many of the other results were omitted from the sample, so hits are more common in it than they were.
TbREL1 inh = TbREL1 inhibition, primary screen. P86926. TbREL1 RNA ligation, FRET fluorescence. inhibition, % at 9.66 µM. 89,000 compounds, 0.49% hits. AID 1117264;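 active = inhibition above the mean inhibition across all screened compounds plus 3 SD, cut at about 11% in these data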;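 note: 0% = plate median of test wells and 100% = NSC42067 control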
Target sequence (P86926 whole entry, looked up): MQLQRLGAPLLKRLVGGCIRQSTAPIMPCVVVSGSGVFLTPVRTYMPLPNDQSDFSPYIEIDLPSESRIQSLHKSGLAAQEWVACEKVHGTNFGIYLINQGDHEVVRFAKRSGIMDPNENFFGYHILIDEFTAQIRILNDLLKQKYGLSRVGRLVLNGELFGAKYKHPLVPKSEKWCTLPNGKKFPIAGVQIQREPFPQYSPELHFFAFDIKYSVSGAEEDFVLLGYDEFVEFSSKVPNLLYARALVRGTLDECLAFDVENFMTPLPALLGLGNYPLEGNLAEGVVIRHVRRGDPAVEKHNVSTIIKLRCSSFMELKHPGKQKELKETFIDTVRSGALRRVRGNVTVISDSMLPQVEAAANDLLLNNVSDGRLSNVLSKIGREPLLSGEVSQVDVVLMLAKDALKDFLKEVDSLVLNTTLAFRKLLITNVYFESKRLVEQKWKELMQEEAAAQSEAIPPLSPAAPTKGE
TbREL1 conf = TbREL1 inhibition, confirmation; shares compounds with TbREL1 inh; TbREL1 RNA ligation, FRET fluorescence; inhibition, % at 9.66 µM; 390 compounds, 37% hits;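 active = mean inhibition across replicates above a set limit taken from the earlier primary screen, cut at about 11% in these data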;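 note: 0% = REL1 with substrate and DMSO and 100% = REL1 plus control inhibitor NSC42067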
* = called active by the depositor.

SMILES | TbREL1 inh | others
COc1ccc2[nH]c3c(c2c1)CCN[C@]31C(=O)Nc2ccccc21 | 6.0
O=C1CC(N2CCN(S(=O)(=O)c3ccccc3F)CC2)C(=O)N1c1ccccc1F (stereo not drawn) | 11.2* | TbREL1 conf=-2.5
CCN(CC)C(=O)C1=C(C)N(Cc2ccccc2)C(=O)C(CC(=O)NCCCN(C)C)C1 (stereo not drawn) | 2.6
O=C1CC(N2CCCN(Cc3ccccc3)CC2)=NC(=O)N1c1ccc(Br)cc1 | 4.5
NC(=O)C1CCN(c2nc(-c3ccc4c(c3)OCCCO4)cs2)CC1 | -0.6
CCn1c(=O)cc(N2CCN(c3cccc(C(F)(F)F)c3)CC2)[nH]c1=O | 1.1
O=C(NCCc1cccc(F)c1)c1cc2ccccn2n1 | -1.8
O=C(NCC(c1ccccc1)c1ccccc1)[C@H](Cc1c[nH]c2ccccc12)NC1(C(=O)NC2CCCCC2)CCN(Cc2ccccc2)CC1 | -3.8
CCOc1cc(C(=O)Nc2ccc(S(=O)(=O)Nc3cc(C)on3)cc2)cc(OCC)c1OCC | 61.2* | TbREL1 conf=1.7
COC(=O)[C@]12C[C@H](CC(=O)NCCC(C)C)C(=O)N(Cc3cccc4ccccc34)C1=C[C@H](COCc1ccccc1)O[C@@H]2C | -3.0
Cc1occc1C(=O)NCc1nc(-c2ccc(Cl)cc2)no1 | 1.0
CCn1cc(C(=O)N2CCN(c3ccc(F)cc3)CC2)c(=O)c2ccc(C)nc21 | -0.3
CC1(C(=O)NCc2ccc(F)c(F)c2)Cc2c(-c3cccc(C(N)=O)c3)ccnc2O1 (stereo not drawn) | -5.7
O=C(NC1CCCCN(Cc2ccc(Cl)cc2)C1=O)c1cccc2nsnc12 (stereo not drawn) | -3.6
O=C(CSc1nnc(COc2ccccc2)n1Cc1ccco1)Nc1ccc2c(c1)OCO2 | 6.7
CC(C)(C)c1ccc(-c2nnc(SCC(=O)Nc3ccccc3-c3ccccc3)n2Cc2ccco2)cc1 | 4.5
O=C(N/N=C\c1ccccn1)c1cccc(C(=O)N/N=C\c2ccccn2)n1 | -7.3
COc1cccc(=O)c2c(C)n(-c3ccc(C(=O)O)cc3)c(C)c12 | 23.0* | TbREL1 conf=11.6*
COC(=O)C1=C(C)N(Cc2ccccc2C(F)(F)F)C(=NCC2CC2)NC1c1ccc(C(F)(F)F)cc1 (stereo not drawn) | 10.2
Cc1ccc(N(C(=O)c2ccco2)C(C(=O)NC2CCCC2)c2ccco2)c(C)c1 (stereo not drawn) | -1.7
O=S(=O)(c1ccc(Cl)cc1)N1CCN(Cc2ccc(O)c3ncccc23)CC1 | 0.1
COC(=O)C1=C(C)N(Cc2ccc(C(F)(F)F)cc2)C(=NCc2cccc(C(F)(F)F)c2)NC1c1ccccc1C(F)(F)F (stereo not drawn) | 19.9* | TbREL1 conf=25.4*
Cc1ccc(N2C(=O)/C(=C\c3ccco3)SC2=S)cc1 | 2.3
CCCn1c(CCC(=O)O)ccc1-c1ccccc1 | -7.5
COc1cc2c(cc1NC(=O)CSc1nnc(-c3ccccn3)n1-c1ccccc1)oc1ccccc12 | 8.1
SMILES | TbREL1 inh | others
COc1ccc(-c2nn3c(COc4ccccc4)nnc3s2)cc1OC | 0.4
CC(C)[C@@H]1OC(=O)[C@@H]2CCCN2C(=O)[C@H](C)OC(=O)[C@H](C)[C@@H](C(C)C)NC(=O)[C@@H]2CCCN2C(=O)[C@H]([C@H](C)Cc2ccccc2)NC(=O)[C@@H]2CCCN2C(=O)[C@@H](C(C)C)N(C)C1=O | -0.4
COc1ccccc1N(Cc1ccccc1)S(=O)(=O)c1cccc(C(=O)NC2CC(C)(C)NC(C)(C)C2)c1 | 11.1* | TbREL1 conf=13.8*
O=C(C[n+]1ccc2ccccc2c1)c1ccccc1 | 1.1
COc1cccc(CNc2nc(NCc3ccccc3)nc3ccsc23)c1 | 12.8* | TbREL1 conf=13.5*
O=C(Nc1ccc2[nH]ccc2c1)c1cc(-c2ccc(Cl)cc2)nc2ccccc12 | -2.5
CCCN(CC1CC1)C(=O)CN1C(=O)C2CCCCN2C(=O)c2ccccc21 (stereo not drawn) | 1.1
Cc1cc(N2CCC(C)CC2)nc2ccccc12 | 6.3
CCN=C1NC(c2ccc(C(F)(F)F)cc2)C(C(=O)OC)=C(C)N1Cc1ccccc1C(F)(F)F (stereo not drawn) | 11.4* | TbREL1 conf=12.0*
Cc1ccc(-n2c(SCC(=O)Nc3ccc(S(=O)(=O)Nc4cc(C)nc(C)n4)cc3)nnc2-c2cccs2)cc1 | -1.7
O=C(N[C@H](Cc1ccccc1)C(=O)NCc1cccc2ccccc12)[C@H]1O[C@@H](n2ccc(=O)[nH]c2=O)[C@H](O)[C@@H]1O | -1.0
Cc1ccc(NC(=O)N2CCC(N(C)CCC(C)C)CC2)cc1F | 0.4
O=C(CSc1nnc(-c2ccco2)n1Cc1ccco1)c1ccc([N+](=O)[O-])cc1 | 0.3
Cc1ccccc1NC(=O)CN1C(=O)CCSc2ccccc21 | -2.1
COc1cc([N+](=O)[O-])cc2cc(C(=O)N3CCN=C3c3ccccc3)c(=O)oc12 | 11.4* | TbREL1 conf=2.5
O=C(COc1ccc(F)c(Cl)c1)N[C@H]1CCCN(CC2CC2)C1 | -5.8
CCOc1ccc(-n2c(SCc3cccc4ccccc34)nnc2-c2ccc(C)cc2)cc1 | 3.3
O=C(NCc1cccs1)C1CCCN(S(=O)(=O)c2cccc3ccccc23)C1 (stereo not drawn) | 0.3
O=C(COC(=O)C1CCC1)Nc1ccc(OC(F)F)cc1 | 2.4
CC1(C)Cc2c(c(-c3ccco3)[nH]c(=O)c2C#N)CS1 | 15.0* | TbREL1 conf=4.2
CCOC(=O)[C@]12CCCC=C1N(CCCOC)C(=O)[C@@H]2CC(=O)NCc1ccccc1 | -1.7
CCOC(=O)Cc1c(C)nc2cc(-c3ccc(C(C)(C)C)cc3)[nH]n2c1=O | -3.4
O=C(NC(C(=O)O)c1ccccc1)c1ccccc1 (stereo not drawn) | 1.4
O=C(NCc1ccccc1)OCCN1CCN(Cc2ccccc2)CCC1=O | -2.6
COc1ccc2ccccc2c1C=NNC(=O)CN1CCN(Cc2ccccc2)CC1 | -5.0
SMILES | TbREL1 inh | others
O=C(N/N=C/c1cccnc1)c1cccc(NC(=O)c2cccc(Br)c2)c1 | 12.1* | TbREL1 conf=0.8
CCOC(=O)c1nn(-c2ccc(C)cc2)c(=O)c2c(N)scc12 | 1.0
O=C(Cc1ccccc1F)Nc1nnc(-c2cccnc2)s1 | 2.9
Cc1ccc(-n2c(SCC(=O)N/N=C/C=C\c3ccco3)nnc2-c2ccccc2)cc1 | -5.8
CCN=C1NC(c2ccc(F)cc2)C(C(=O)OC)=C(C)N1Cc1ccc(C(F)(F)F)cc1 (stereo not drawn) | 4.2
O=C1CC(N2CCN(S(=O)(=O)c3ccccc3)CC2)C(=O)N1c1ccccc1 (stereo not drawn) | 1.7
CC(c1ccccc1)n1cc(C(=O)NCCCN2CCCC2)nn1 (stereo not drawn) | 0.0
COc1ccc(CNC2CCC23CCC(C)CC3)cc1OC (stereo not drawn) | -2.3
O=S(=O)(Nc1cccc(-c2cn3c(n2)SCC3)c1)c1ccccc1F | -4.2
COc1ccccc1-c1c(C)nn2c(N3CCC(C(N)=O)CC3)cc(C)nc12 | 3.9
O=C(NCCc1ccccc1)OCc1cn(-c2ccc(Cl)cc2)nn1 | -2.4

Screening results from PubChem.
